Each sequence was assayed against RUNX1 (Homo sapiens, UniProt Q01196 1-453) (assay: custom PBM; custom protein-binding microarray; buffer, salt, pH and temperature not stated; high values mean tight binding). Details: dsDNA, one strand shown.
RUNX1, sequence (Q01196 whole entry): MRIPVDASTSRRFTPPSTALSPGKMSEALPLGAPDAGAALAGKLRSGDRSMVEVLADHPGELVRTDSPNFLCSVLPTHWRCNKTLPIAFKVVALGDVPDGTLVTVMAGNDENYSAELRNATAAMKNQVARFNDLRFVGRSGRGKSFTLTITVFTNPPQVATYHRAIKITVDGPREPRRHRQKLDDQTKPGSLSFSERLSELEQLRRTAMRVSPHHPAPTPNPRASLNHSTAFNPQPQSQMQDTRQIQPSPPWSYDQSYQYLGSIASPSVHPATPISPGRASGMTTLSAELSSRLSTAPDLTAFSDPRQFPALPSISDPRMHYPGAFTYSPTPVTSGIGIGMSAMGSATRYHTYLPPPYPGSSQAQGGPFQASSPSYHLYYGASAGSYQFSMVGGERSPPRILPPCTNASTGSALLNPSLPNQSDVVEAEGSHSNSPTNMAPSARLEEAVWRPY
In the case of “GCATACGGCTGACATCAGCCACATACGCACACATACACATACACACATACACATACGCAC”, the binding signal is reported as 10.9 log fluorescence intensity. “CGCGCGCTCTGTGGTTGCGCACATACGCACACATACACATACACACATACACATACGCAC” was tested, and the binding signal was 11.2 log fluorescence intensity. For “CGCGCACACTGTGGTTGCGCACATACGCACACATACACATACACACATACACATACGCAC”, the binding signal was 11.2 log fluorescence intensity. With “GCATACGGTTGACGTCAGCCACATACGCACACATACACATACACACATACACATACGCAC” the binding signal was 11 log fluorescence intensity. In the case of “GCGCACATTGCCCGTAAATCATACACGCACACATACACATACACACATACACATACGCAC”, the binding signal is reported as 10.9 log fluorescence intensity. In the case of “GCGCACATTTGCCGTAAATCATACACGCACACATACACATACACACATACACATACGCAC”, the binding signal is reported as 10.9 log fluorescence intensity. In the case of “CGCGCACGCTGTGGTTGCGCACATACGCACACATACACATACACACATACACATACGCAC”, the binding signal is reported as 11.2 log fluorescence intensity. For “CGCGCACTCTGTGGTTGCGCACATACGCACACATACACATACACACATACACATACGCAC”, the binding signal was 11.7 log fluorescence intensity. For “GCGCACATTTCCCGTAAATCATACACGCACACATACACATACACACATACACATACGCAC”, the binding signal was 11 log fluorescence intensity. In the case of “GCGCACTTTTCCCGTAAATCATACACGCACACATACACATACACACATACACATACGCAC”, the binding signal is reported as 11 log fluorescence intensity. With “GCGCACATCTCCCGTAAATCATACACGCACACATACACATACACACATACACATACGCAC” the binding signal was 10.9 log fluorescence intensity. For “GCATACGGCGGACGTCAGCCACATACGCACACATACACATACACACATACACATACGCAC”, the binding signal was 11 log fluorescence intensity. In the case of “GCATACGGCTGACGGCAGCCACATACGCACACATACACATACACACATACACATACGCAC”, the binding signal is reported as 10.9 log fluorescence intensity. In the case of “CGCGCACTCGGTGGTTGCGCACATACGCACACATACACATACACACATACACATACGCAC”, the binding signal is reported as 11 log fluorescence intensity. “GCATACGGCTGCCGTCAGCCACATACGCACACATACACATACACACATACACATACGCAC” was tested, and the binding signal was 11 log fluorescence intensity. For “CGCGCACTCTCTGGTTGCGCACATACGCACACATACACATACACACATACACATACGCAC”, the binding signal was 10.9 log fluorescence intensity. “GCATACGGGTGACGTCAGCCACATACGCACACATACACATACACACATACACATACGCAC” was tested, and the binding signal was 10.9 log fluorescence intensity. With “CGCGCACTCTGTGGTTGGGCACATACGCACACATACACATACACACATACACATACGCAC” the binding signal was 11.6 log fluorescence intensity. In the case of “GCATACGGCTGACGTCATCCACATACGCACACATACACATACACACATACACATACGCAC”, the binding signal is reported as 10.9 log fluorescence intensity. For “GCGCACAGTTCCCGTAAATCATACACGCACACATACACATACACACATACACATACGCAC”, the binding signal was 10.9 log fluorescence intensity. For “GCATACAGCTGACGTCAGCCACATACGCACACATACACATACACACATACACATACGCAC”, the binding signal was 11 log fluorescence intensity. “CGCGCTCTCTGTGGTTGCGCACATACGCACACATACACATACACACATACACATACGCAC” was tested, and the binding signal was 11.4 log fluorescence intensity. In the case of “CGCGCACTCTGTGCTTGCGCACATACGCACACATACACATACACACATACACATACGCAC”, the binding signal is reported as 10.9 log fluorescence intensity. With “CGCGCACTCTGTGGTCGCGCACATACGCACACATACACATACACACATACACATACGCAC” the binding signal was 11.3 log fluorescence intensity. For “CGCGCACTCTGTGGTTGCACACATACGCACACATACACATACACACATACACATACGCAC”, the binding signal was 11.6 log fluorescence intensity. “GCGCACATTTCCGGTAAATCATACACGCACACATACACATACACACATACACATACGCAC” was tested, and the binding signal was 11 log fluorescence intensity. For “GCGCACATTTCCCGCAAATCATACACGCACACATACACATACACACATACACATACGCAC”, the binding signal was 11.1 log fluorescence intensity. For “CGCGCACTCTGTGGTAGCGCACATACGCACACATACACATACACACATACACATACGCAC”, the binding signal was 11 log fluorescence intensity. For “CGCGCACTCTGTGGTTCCGCACATACGCACACATACACATACACACATACACATACGCAC”, the binding signal was 11.4 log fluorescence intensity. In the case of “GCGCATATTTCCCGTAAATCATACACGCACACATACACATACACACATACACATACGCAC”, the binding signal is reported as 10.9 log fluorescence intensity. “CGCGCACTCTGTGGTGGCGCACATACGCACACATACACATACACACATACACATACGCAC” was tested, and the binding signal was 11.1 log fluorescence intensity. With “GCGCACATTTCCCGTAAACCATACACGCACACATACACATACACACATACACATACGCAC” the binding signal was 11 log fluorescence intensity.
